# PLC-gamma1 inh: PLC-gamma1 enzyme inhibitors, primary screen, biochemical, fluorescence, purified enzyme; fluorogenic substrate; AID 720700, 2013; 1-phosphatidylinositol 4,5-bisphosphate phosphodiesterase gamma-1 (Homo sapiens), P19174; hit rate 0.84% among 370,000; inhibition, % at 12.2 µM; in the data active = inhibition above about 9.5%
# Target sequence (P19174 whole entry, looked up): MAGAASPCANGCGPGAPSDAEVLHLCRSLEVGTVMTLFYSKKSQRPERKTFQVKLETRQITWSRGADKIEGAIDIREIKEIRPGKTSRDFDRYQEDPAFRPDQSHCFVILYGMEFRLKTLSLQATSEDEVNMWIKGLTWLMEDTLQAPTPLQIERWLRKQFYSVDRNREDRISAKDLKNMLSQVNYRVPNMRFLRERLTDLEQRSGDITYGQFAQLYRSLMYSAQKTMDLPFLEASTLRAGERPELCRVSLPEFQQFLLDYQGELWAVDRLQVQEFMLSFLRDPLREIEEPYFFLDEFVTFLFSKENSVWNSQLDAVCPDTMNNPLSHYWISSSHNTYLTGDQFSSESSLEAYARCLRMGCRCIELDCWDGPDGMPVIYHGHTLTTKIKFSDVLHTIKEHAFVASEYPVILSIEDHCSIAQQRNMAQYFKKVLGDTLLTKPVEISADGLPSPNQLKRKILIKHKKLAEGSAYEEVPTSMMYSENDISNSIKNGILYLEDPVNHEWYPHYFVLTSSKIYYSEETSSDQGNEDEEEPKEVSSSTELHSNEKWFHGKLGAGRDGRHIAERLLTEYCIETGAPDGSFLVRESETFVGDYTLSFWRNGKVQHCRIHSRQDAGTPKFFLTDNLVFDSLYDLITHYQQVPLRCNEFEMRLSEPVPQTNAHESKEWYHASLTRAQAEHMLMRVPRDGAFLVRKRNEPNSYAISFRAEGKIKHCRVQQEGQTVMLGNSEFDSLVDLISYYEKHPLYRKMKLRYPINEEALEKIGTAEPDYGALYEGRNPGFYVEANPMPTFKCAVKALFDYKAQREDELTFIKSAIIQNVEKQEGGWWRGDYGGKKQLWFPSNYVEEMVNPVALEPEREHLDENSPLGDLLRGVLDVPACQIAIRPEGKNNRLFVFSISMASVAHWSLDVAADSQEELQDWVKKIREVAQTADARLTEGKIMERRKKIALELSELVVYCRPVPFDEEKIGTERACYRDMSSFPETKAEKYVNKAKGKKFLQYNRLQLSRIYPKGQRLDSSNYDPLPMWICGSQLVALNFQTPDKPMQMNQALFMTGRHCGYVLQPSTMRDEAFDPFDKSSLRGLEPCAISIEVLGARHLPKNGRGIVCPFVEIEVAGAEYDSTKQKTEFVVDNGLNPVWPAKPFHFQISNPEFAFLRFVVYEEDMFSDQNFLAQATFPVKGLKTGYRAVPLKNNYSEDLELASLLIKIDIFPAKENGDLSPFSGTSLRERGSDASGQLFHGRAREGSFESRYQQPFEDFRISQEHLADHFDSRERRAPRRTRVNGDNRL
# ADAM10 inh: human ADAM10 inhibitors, primary screen, biochemical, QFRET, HTS; hit rate 0.62% among 370,000; AID 720582, 2013; recombinant ADAM10, EDANS/DABCYL FRET peptide cleavage, 3 h; Disintegrin and metalloproteinase domain-containing protein 10 (Homo sapiens), O14672; inhibition, % at 7 µM;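 active = inhibition above a per-campaign cutoff equal to the mean of compounds falling between control-based bounds plus 3 SD, cut at about 20% in these data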;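 also: 0% = DMSO wells while the 100% control is not disclosed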
# KLK7 zymogen act: proKLK7 zymogen activators, primary screen, biochemical, fluorescence intensity | Kallikrein-7 (Homo sapiens), P49862 | purified proKLK7, EDANS-DABCYL substrate fluorescence; 100% is mature enzyme control, 0% vehicle | activation, % at 7 µM | hit rate 0.9% among 370,000;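 active = activation above the mean of all tested compounds plus 3 SD, computed per campaign excluding outliers beyond control limits, cut at about 13% in these data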
# PLCb3 inh: human PLC-beta3 inhibitors, primary screen, biochemical, fluorescence. 1-phosphatidylinositol 4,5-bisphosphate phosphodiesterase beta-3 (Homo sapiens), Q01970. Purified PLC-beta3, fluorogenic substrate. inhibition, % at 12.2 µM. hit rate 0.18% among 370,000; in the data active = inhibition above about 11%;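 also: 0% = median of compound wells on plate and 100% = full blocker control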
# ADAM17 inh: ADAM17 inhibitors, primary screen, biochemical, QFRET; Disintegrin and metalloproteinase domain-containing protein 17 (Homo sapiens), P78536; inhibition, % at 6.95 µM; hit rate 0.83% among 370,000; recombinant ADAM17, EDANS/DABCYL FRET peptide cleavage;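 active = inhibition above the mean of compounds lying between control limits plus 3 SD, set per campaign, cut at about 8.5% in these data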;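 also: 0% = DMSO-only wells as the low control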
# ADAM10 confirm: human ADAM10 inhibitors, confirmation, biochemical, QFRET, triplicate. shares compounds with ADAM10 inh. ADAM10 QFRET peptide cleavage, EDANS fluorescence. inhibition, % at 6.95 µM. hit rate 1% among 2,100. AID 743208, 2013;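 active = inhibition above about 20% chosen separately for each screening run, limit read from the data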;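 also: 0% = DMSO wells and 100% = marimastat wells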
# ADAM17 ctr: ADAM17 inhibitors, counter-screen for ADAM10 exosite inhibitor project, biochemical, QFRET, high throughput | shares compounds with ADAM10 inh | ADAM17 QFRET peptide cleavage, EDANS fluorescence | inhibition, % at 6.95 µM | hit rate 0.5% among 2,100;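 active = mean triplicate inhibition above the solvent-only control wells' mean plus 3 SD, cut at about 12% in these data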;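 also: 0% = DMSO wells and 100% = marimastat wells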
# ADAM10 ctr: ADAM10 inhibitors, counter-screen for ADAM17 exosite inhibitor project, biochemical, FRET, human ADAM10; shares compounds with ADAM17 inh; inhibition, % at 6.95 µM; AID 743256, 2014; recombinant ADAM10, EDANS/DABCYL FRET peptide cleavage, 3 h; hit rate 47% among 2,900;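 active = mean inhibition over the triplicate runs exceeds the activity threshold set in the earlier primary screen, cut at about 20% in these data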;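 also: 0% = DMSO wells and 100% = marimastat wells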
# ADAM17 confirm: ADAM17 inhibitors, hit retest, confirmation, biochemical, QFRET peptide cleavage; inhibition, % at 6.95 µM; recombinant ADAM17, EDANS/DABCYL QFRET peptide cleavage; shares compounds with ADAM17 inh; hit rate 65% among 2,900;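 active = mean inhibition across replicates above the hit cutoff set in the primary screen, cut at about 8.5% in these data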;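 also: 0% = DMSO wells and 100% = marimastat wells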
# Starred values were filed as active, the others as inactive; i = inactive; nt = no result given. A selection: hits, their analogues and other compounds. The true share with any hit is near 2.9%.
SMILES,PLC-gamma1 inh,ADAM10 inh,KLK7 zymogen act,PLCb3 inh,ADAM17 inh,ADAM10 confirm,ADAM17 ctr,ADAM10 ctr,ADAM17 confirm
COc1cc(/C=N\NC(=O)c2cccc(Cl)c2)ccc1Oc1ccc([N+](=O)[O-])cn1,1,13,0,-6,5,nt,nt,nt,nt
Cc1cccc(C)c1NC(=O)C(c1ccncc1)n1c(=O)c(-c2ccccc2)nc2ccccc21 (stereo unspecified),-125,i,8,-168,-192,nt,nt,nt,nt
O=C(C(=O)N1CCN(c2ccccc2Cl)CC1)c1c[nH]c2ccccc12,2,26*,1,-2,14*,6,1,21*,12*
OC(CNCC(c1ccc(Cl)cc1Cl)c1c[nH]c2ccccc12)c1ccccc1 (stereo unspecified),9,26*,1,1,12*,13,4,37*,17*
CC(C)c1cc(NCCN2CCOCC2)n2c(nc3ccccc32)c1C#N,-10,-23,0,-25,-9,nt,nt,nt,nt
COc1cc2c(cc1NC(=O)Nc1ccc(C)cc1)oc1ccccc12,-5,-24,-4,-8,-10,nt,nt,nt,nt
C/C(=N\NC(N)=O)c1cc(Cl)cc(Cl)c1O,-5,-9,-4,-7,-4,nt,nt,nt,nt
C[C@H](NC(=O)c1nc[nH]c1C(=O)N[C@@H](CCCCNC(=O)OC(C)(C)C)C(=O)OC(C)(C)C)c1ccccc1,2,21*,0,2,12*,6,2,29*,18*
Cc1cc(C)cc(NC(=O)C2(c3ccccc3)CC2(Cl)Cl)c1 (stereo unspecified),2,20*,0,6,9.9*,6,2,14,9.6*
CCc1cccc(C)c1NC(=O)CN1CCN(S(=O)(=O)c2ccc(C(C)(C)C)cc2)CC1,7,24*,0,11,10.0*,0,0,7,7
Cc1ccc(C(C(=O)NC(C)(C)C)N(CC2CCCO2)C(=O)c2csnn2)cc1 (stereo unspecified),3,-2,1,-6,-1,nt,nt,nt,nt
O=C(CSc1nnc2c3c4c(sc3ncn12)CCCC4)NCc1ccco1,-3,-3,0,-2,-7,nt,nt,nt,nt
Cc1ccc(C(C(=O)NC2CCCCC2)N(Cc2ccccc2)C(=O)Cc2c[nH]c3ccccc23)o1 (stereo unspecified),9,20*,0,5,15*,7,2,18,12*
CC(C)(C)OC(=O)NCCCCCNC(=O)c1[nH]cnc1C(=O)Nc1ccc(Cl)cc1,1,31*,0,5,14*,5,2,39*,22*
CCOC(=O)C1=C(C)NC2=C(C(=O)OC2)C1c1ccccc1 (stereo unspecified),-27,-92,1,-32,-34,nt,nt,nt,nt
O=[N+]([O-])c1ccc(NN=Cc2ccccc2O)nc1,-22,5,0,-30,1,nt,nt,nt,nt
C=CCC[C@H](Cc1ccc(F)cc1)C(=O)OC[C@@H](Cc1c[nH]c2ccccc12)NC(=O)[C@@H](CC=C)CC(=O)NCCO,1,27*,0,5,17*,5,2,35*,17*
O=C(Nc1ccc(Nc2ccccc2)cc1)c1c(F)c(F)c(F)c(F)c1F,0,20*,0,-11,14*,5,1,30*,14*
O=C(NCC1CCCO1)C(c1cccs1)N(Cc1ccccc1)C(=O)c1ccc(-c2ccccc2)[nH]1 (stereo unspecified),2,30*,-1,2,12*,12,4,18,14*
CCOC(=O)[C@]12CCCCC/C=C\1N(Cc1ccc(OC)cc1)C(=O)[C@H]2CC(=O)NCc1cccc(C(F)(F)F)c1,1,21*,1,3,11*,10,3,34*,14*
COc1ccc(NC(=O)Cn2c(=O)c(C)nc3ccccc32)cc1Cl,1,0,1,-8,-4,nt,nt,nt,nt
CCOCCCNC(=O)c1oc2ccc(S(=O)(=O)N3CCOCC3)cc2c1C,2,2,0,-8,4,nt,nt,nt,nt
CCc1nc2ccccc2c(C(=O)OCC(=O)Nc2ccc(S(=O)(=O)N3CCOCC3)cc2)c1C,1,20*,0,4,10.0*,9,2,21*,12*
COc1cccc(CN(C)C(=O)Cc2c[nH]c3ccccc23)c1,0,-5,0,-22,-12,nt,nt,nt,nt
CCOC(=O)c1sc(NC(=O)CN2C(=O)NC3(CC(C)CC(C)(C)C3)C2=O)cc1C (stereo unspecified),4,24*,0,-1,13*,1,1,18,14*
SMILES,PLC-gamma1 inh,ADAM10 inh,KLK7 zymogen act,PLCb3 inh,ADAM17 inh,ADAM10 confirm,ADAM17 ctr,ADAM10 ctr,ADAM17 confirm
Cc1ccc(NC(=O)c2cccc(OCc3c(C)noc3C)c2)cc1S(=O)(=O)Nc1ccccc1Cl,1,22*,0,-2,10*,10,3,34*,16*
COc1ccc(NC(=S)N2CCCC(c3nc4ccc(C)cc4[nH]3)C2)c(OC)c1 (stereo unspecified),6,9,0,6,5,nt,nt,nt,nt
O=C(c1cccs1)N1CCc2c([nH]c3ccccc23)C1c1ccc(Cl)cc1 (stereo unspecified),7,31*,0,8,19*,14,4,15,11*
O=[N+]([O-])c1ccc(O)c(/C=N/Nc2ccccn2)c1,-1,24*,0,-2,30*,29*,31*,48*,54*
O=C(OCc1ccc([N+](=O)[O-])cc1)c1cc(=O)c2ccccc2o1,2,9,0,-5,-1,nt,nt,nt,nt
CC1Sc2ccc(S(=O)(=O)N3CCC(C(=O)NCCc4ccccc4)CC3)cc2NC1=O (stereo unspecified),-1,9,0,-7,-1,nt,nt,nt,nt
O=C(NC1CCCC1)C(c1ccncc1)N(C(=O)c1csnn1)c1ccccc1 (stereo unspecified),0,-9,0,-12,-5,nt,nt,nt,nt
CCCCCCNC(=O)O[C@@]12CN(S(=O)(=O)c3ccc(C)cc3)C[C@]1(O)Cn1c(=O)n(CCCCCC)c(=O)n1C2,-1,-6,1,3,-1,nt,nt,nt,nt

# Assay outcomes: PubChem BioAssay, The Scripps Research Institute Molecular Screening Center
